Measured values published in the supplement of paper PMC6897291.

System: RIVA
Experiment: growth inhibition by drug plus 177Lu-lilotomab satetraxetan (1 - RLU/untreated control) (fraction); higher = stronger inhibition
Conditions: 177Lu-lilotomab satetraxetan 0.5 ug/ml
Method: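 RIVA (RI-1) ABC-DLBCL cells were pretreated or not for 18 h with 0.5 ug/ml 177Lu-lilotomab satetraxetan (600 MBq/mg), washed and seeded (3000 cells/well) on 384-well plates pre-printed with the Selleck Cambridge Cancer Compound library. Viability was read by RealTime-Glo luminescence on days 3-6 after seeding. Effect = 1 - RLU/mean RLU of the 48 untreated no-drug control wells per plate; Bliss score = (M-E)/(1-Fa).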

CC(=O)Nc1cccc(-n2c(=O)n(C3CC3)c(=O)c3c(Nc4ccc(I)cc4F)n(C)c(=O)c(C)c32)c1
growth inhibition by drug plus 177Lu-lilotomab satetraxetan (10 nM, time (day): 3): 0.463 | growth inhibition by drug plus 177Lu-lilotomab satetraxetan (10 nM, time (day): 4): 0.488 | growth inhibition by drug plus 177Lu-lilotomab satetraxetan (10 nM, time (day): 5): 0.477 | growth inhibition by drug plus 177Lu-lilotomab satetraxetan (10 nM, time (day): 6): 0.465 | growth inhibition by drug plus 177Lu-lilotomab satetraxetan (100 nM, time (day): 3): 0.507 | growth inhibition by drug plus 177Lu-lilotomab satetraxetan (100 nM, time (day): 4): 0.487 | growth inhibition by drug plus 177Lu-lilotomab satetraxetan (100 nM, time (day): 5): 0.455 | growth inhibition by drug plus 177Lu-lilotomab satetraxetan (100 nM, time (day): 6): 0.407

CCOc1ccn(-c2ccc(F)cc2)c(=O)c1C(=O)Nc1ccc(Oc2ccnc(N)c2Cl)c(F)c1
growth inhibition by drug plus 177Lu-lilotomab satetraxetan (10 nM, time (day): 3): 0.626 | growth inhibition by drug plus 177Lu-lilotomab satetraxetan (10 nM, time (day): 4): 0.638 | growth inhibition by drug plus 177Lu-lilotomab satetraxetan (10 nM, time (day): 5): 0.657 | growth inhibition by drug plus 177Lu-lilotomab satetraxetan (10 nM, time (day): 6): 0.657 | growth inhibition by drug plus 177Lu-lilotomab satetraxetan (100 nM, time (day): 3): 0.445 | growth inhibition by drug plus 177Lu-lilotomab satetraxetan (100 nM, time (day): 4): 0.512 | growth inhibition by drug plus 177Lu-lilotomab satetraxetan (100 nM, time (day): 5): 0.523 | growth inhibition by drug plus 177Lu-lilotomab satetraxetan (100 nM, time (day): 6): 0.514

CN(NC(=O)CC(=O)NN(C)C(=S)c1ccccc1)C(=S)c1ccccc1 [Elesclomol]
growth inhibition by drug plus 177Lu-lilotomab satetraxetan (10 nM, time (day): 3): 0.972 | growth inhibition by drug plus 177Lu-lilotomab satetraxetan (10 nM, time (day): 4): 0.968 | growth inhibition by drug plus 177Lu-lilotomab satetraxetan (10 nM, time (day): 5): 0.972 | growth inhibition by drug plus 177Lu-lilotomab satetraxetan (10 nM, time (day): 6): 0.974 | growth inhibition by drug plus 177Lu-lilotomab satetraxetan (100 nM, time (day): 3): 0.987 | growth inhibition by drug plus 177Lu-lilotomab satetraxetan (100 nM, time (day): 4): 0.988 | growth inhibition by drug plus 177Lu-lilotomab satetraxetan (100 nM, time (day): 5): 0.987 | growth inhibition by drug plus 177Lu-lilotomab satetraxetan (100 nM, time (day): 6): 0.988

Cc1ccc([C@@H]2O[C@H](CO)[C@@H](O)[C@H](O)[C@H]2O)cc1Cc1ccc(-c2ccc(F)cc2)s1 [Canagliflozin]
growth inhibition by drug plus 177Lu-lilotomab satetraxetan (10 nM, time (day): 3): 0.342 | growth inhibition by drug plus 177Lu-lilotomab satetraxetan (10 nM, time (day): 4): 0.476 | growth inhibition by drug plus 177Lu-lilotomab satetraxetan (10 nM, time (day): 5): 0.499 | growth inhibition by drug plus 177Lu-lilotomab satetraxetan (10 nM, time (day): 6): 0.519 | growth inhibition by drug plus 177Lu-lilotomab satetraxetan (100 nM, time (day): 3): 0.383 | growth inhibition by drug plus 177Lu-lilotomab satetraxetan (100 nM, time (day): 4): 0.437 | growth inhibition by drug plus 177Lu-lilotomab satetraxetan (100 nM, time (day): 5): 0.439 | growth inhibition by drug plus 177Lu-lilotomab satetraxetan (100 nM, time (day): 6): 0.418

COc1cc2c(cc1O)CC[C@@H]1[C@@H]2CC[C@]2(C)[C@@H](O)CC[C@@H]12 [2-Methoxyestradiol]
growth inhibition by drug plus 177Lu-lilotomab satetraxetan (10 nM, time (day): 3): 0.476 | growth inhibition by drug plus 177Lu-lilotomab satetraxetan (10 nM, time (day): 4): 0.534 | growth inhibition by drug plus 177Lu-lilotomab satetraxetan (10 nM, time (day): 5): 0.548 | growth inhibition by drug plus 177Lu-lilotomab satetraxetan (10 nM, time (day): 6): 0.552 | growth inhibition by drug plus 177Lu-lilotomab satetraxetan (100 nM, time (day): 3): 0.308 | growth inhibition by drug plus 177Lu-lilotomab satetraxetan (100 nM, time (day): 4): 0.401 | growth inhibition by drug plus 177Lu-lilotomab satetraxetan (100 nM, time (day): 5): 0.422 | growth inhibition by drug plus 177Lu-lilotomab satetraxetan (100 nM, time (day): 6): 0.439
